Data from PubChem BioAssay (NCATS).
Results filed as inconclusive are left out. Entries that show only a call come without a potency. The source made the active and inactive calls. Unless noted, the call rests on the fitted dose curve; in most records, active means well fitted curve in the direction sought with a large enough effect; inconclusive means small, poorly fitted or top-dose-only effect, or another doubt; inactive means no such curve, though single readings can be large; an effect the other way counts as inactive or inconclusive.

Molecular target: Papain (Carica papaya) (UniProt P00784)
Sequence (P00784 whole entry, looked up): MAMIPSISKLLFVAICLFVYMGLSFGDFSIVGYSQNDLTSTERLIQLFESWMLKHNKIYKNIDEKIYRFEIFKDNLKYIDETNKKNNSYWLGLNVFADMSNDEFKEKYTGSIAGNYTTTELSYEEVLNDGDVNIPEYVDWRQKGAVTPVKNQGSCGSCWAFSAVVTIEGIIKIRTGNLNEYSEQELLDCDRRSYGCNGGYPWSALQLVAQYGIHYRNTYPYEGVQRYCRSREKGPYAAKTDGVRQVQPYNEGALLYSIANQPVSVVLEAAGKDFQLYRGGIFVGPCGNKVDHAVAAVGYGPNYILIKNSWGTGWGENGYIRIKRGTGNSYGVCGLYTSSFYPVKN
Test: Primary qHTS assay for inhibitors of the protease papain (AID 1645873);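 further: papain turnover of Z-FR-AMC read as the AMC fluorescence gain over 10 min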
Settings: papain Z-FR-AMC cleavage, AMC fluorescence; series mostly up to 49.8 µM
For `NC1CCc2cc(O)c(O)cc2C1` (stereo not drawn), the Potency was “inactive”.
For `O=C(O)Cc1cnc[nH]1`, the Potency was “inactive”.
For `CC(=O)NCCc1c[nH]c2ccccc12`, the Potency was “inactive”.
In the case of `CCCN1CCC[C@H](c2cccc(O)c2)C1`, the Potency is reported as “inactive”.
For `CCCN(CCC)[C@@H]1CCc2ccc(O)cc2C1`, the Potency was “inactive”.
In the case of `C[C@]12CCC3C(CC[C@H]4C[C@H](O)CC[C@]34C)C1CC[C@@H]2C(=O)CO` (stereo partly drawn), the Potency is reported as “inactive”.
In the case of `c1ccc(CCCN2CCN(CCOC(c3ccccc3)c3ccccc3)CC2)cc1`, the Potency is reported as “inactive”.
In the case of `NC(N)=NOCCC(N)C(=O)O` (stereo not drawn), the Potency is reported as “inactive”.
In the case of `O=C1CCCN1CC#CCN1CCCC1`, the Potency is reported as “inactive”.
For `NCCc1c[nH]c2ccccc12`, the Potency was “inactive”.
In the case of `COc1cc(C(O)CN)ccc1O` (stereo not drawn), the Potency is reported as “inactive”.
With `CC1=NN=C(c2ccc(N)cc2)c2cc3c(cc2C1)OCO3` the Potency was “inactive”.
For `Oc1ccc2c3c1O[C@H]1c4[nH]c5c(c4C[C@@]4(O)[C@@H](C2)N(CC2CC2)CC[C@]314)C[C@@]1(O)[C@H]2Cc3ccc(O)c4c3[C@@]1(CCN2CC1CC1)[C@H]5O4`, the Potency was “inactive”.
With `CCCCc1ccc(C(=O)O)nc1` the Potency was “inactive”.
For `NC(=O)CN1CC(O)CC1=O` (stereo not drawn), the Potency was “inactive”.
In the case of `CCCN(CCC)C1CCc2ccc(O)cc2C1` (stereo not drawn), the Potency is reported as “inactive”.
In the case of `NCc1cc(=O)[nH]o1`, the Potency is reported as “inactive”.
In the case of `O=C(Cc1ccc(Cl)c(Cl)c1)N1CCCCC1CN1CCCC1` (stereo not drawn), the Potency is reported as “inactive”.
With `CC(C)Oc1cccnc1N(C)C1CCN(Cc2ccccc2)CC1` the Potency was “inactive”.
With `NC(CP(=O)(O)O)C(=O)O` (stereo not drawn) the Potency was “inactive”.
With `C[N+]1(C)C2CCC1CC(OC(=O)C(CO)c1ccccc1)C2` (stereo not drawn) the Potency was “inactive”.
With `c1ccc2sc(C3(N4CCCCC4)CCCCC3)cc2c1` the Potency was “inactive”.
For `CN[C@@H]1C[C@@H](c2ccc(Cl)c(Cl)c2)c2ccccc21`, the Potency was “inactive”.
In the case of `CNCCc1c[nH]c2ccc(O)cc12`, the Potency is reported as “inactive”.
With `O=C(O)[C@@H]1CCN1` the Potency was “inactive”.
For `S=C(NC1CCCCC1)N1CCC(c2cnc[nH]2)CC1`, the Potency was “inactive”.
With `Cn1cnc(CCN)c1` the Potency was “inactive”.
With `C[C@@H](N)Cc1cnc[nH]1` the Potency was “inactive”.
For `NC1CC1c1ccccc1` (stereo not drawn), the Potency was “inactive”.
With `CN1C2CCC1CC(OC(=O)c1cc(Cl)cc(Cl)c1)C2` (stereo not drawn) the Potency was “inactive”.
For `CNCCc1ccc(O)c(O)c1`, the Potency was “inactive”.

System: not listed separately
Test: Primary qHTS for inhibitors of nuclear receptor binding SET domain protein 2 (NSD2) in an isogenic RCH-ACV NSD2 p.E1099K mutant (9B) (AID 1645876); further: nearly all actives have a fitted effect of over 70% in size; further: potency means the concentration at half of the fitted maximal effect
Settings: RCH-ACV NSD2 E1099K (9B) viability, CellTiter-Glo, 72 h; series mostly up to 44.9 µM
For `CC(=O)NCCc1c[nH]c2ccccc12`, the Potency was “inactive”.
With `O=C(Nc1ccccc1-c1ccc(Cl)cc1)c1cccnc1Cl` the Potency was “inactive”.
In the case of `O=S(=O)(O)C(F)(F)C(F)(F)C(F)(F)C(F)(F)F`, the Potency is reported as “inactive”.
For `Cc1ccc(Cl)c(O)c1`, the Potency was “inactive”.
For `CC(C)Oc1cccc(NC(=O)c2ccccc2C(F)(F)F)c1`, the Potency was 21.7 µM (active).
With `S=C(NC1CCCCC1)N1CCC(c2cnc[nH]2)CC1` the Potency was “inactive”.
For `CCCCCCCCc1ccc(O)cc1`, the Potency was 6.18 µM (active).
For `CC(=O)N(C)c1cccc(-c2ccnc3c(C(=O)c4cccs4)cnn23)c1`, the Potency was “inactive”.
With `O=C(Oc1ccc([N+](=O)[O-])cc1)N1CCN(Cc2cccc(Oc3ccccc3)c2)CC1` the Potency was “inactive”.

System: not listed separately
Test: Primary qHTS for inhibitors of nuclear receptor binding SET domain protein 2 (NSD2) in an RCH-ACV wild type WT cells (2C) (AID 1645877); further: nearly all actives have a fitted effect of over 70% in size; further: potency means the concentration at half of the fitted maximal effect
Settings: RCH-ACV (leukaemia line) NSD2 WT (2C) viability, CellTiter-Glo, 72 h; series mostly up to 44.9 µM
With `CC(=O)NCCc1c[nH]c2ccccc12` the Potency was “inactive”.
With `O=S(=O)(O)C(F)(F)C(F)(F)C(F)(F)C(F)(F)F` the Potency was “inactive”.
In the case of `Cc1ccc(Cl)c(O)c1`, the Potency is reported as “inactive”.
With `CC(C)Oc1cccc(NC(=O)c2ccccc2C(F)(F)F)c1` the Potency was 24.3 µM (active).
For `S=C(NC1CCCCC1)N1CCC(c2cnc[nH]2)CC1`, the Potency was “inactive”.
With `O=C(Oc1ccc([N+](=O)[O-])cc1)N1CCN(Cc2cccc(Oc3ccccc3)c2)CC1` the Potency was “inactive”.

Molecular target: Catechol O-methyltransferase (Homo sapiens) (UniProt P21964)
Sequence (P21964 whole entry, looked up): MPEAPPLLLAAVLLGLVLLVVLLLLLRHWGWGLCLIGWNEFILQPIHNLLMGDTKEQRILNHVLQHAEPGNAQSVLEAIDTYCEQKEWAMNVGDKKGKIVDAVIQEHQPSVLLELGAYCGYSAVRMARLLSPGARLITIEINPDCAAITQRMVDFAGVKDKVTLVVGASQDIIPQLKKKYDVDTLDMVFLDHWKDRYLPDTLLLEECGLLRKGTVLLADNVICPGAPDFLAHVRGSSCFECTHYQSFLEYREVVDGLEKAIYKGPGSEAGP
Test: Confirmatory Screen for Target Class Profiling of Small Molecule Inhibitors of Methyltransferases (AID 1745852; calls by dose curve)
Settings: MTase-Glo luminescence, SAH detection, recombinant enzyme; measured here: COMT max response; stronger effect = lower value
Work on `NC1CCc2cc(O)c(O)cc2C1` (stereo not drawn) yielded an activity of 149%.
In the case of `CCCN(CCC)[C@@H]1CCc2ccc(O)cc2C1`, the activity is reported as 3.68%.
`NCCc1c[nH]c2ccccc12` showed an activity of -4.15%.
For `CNCCc1c[nH]c2ccc(O)cc12`, the activity was 2.02%.
Molecule `Cn1cnc(CCN)c1` has an activity of 2.37%.
`C[C@@H](N)Cc1cnc[nH]1` gave an activity of -4.66%.
`NC1CC1c1ccccc1` (stereo not drawn) showed an activity of 4.07%.
With `CNCCc1ccc(O)c(O)c1` the activity was 109%.

Molecular target: Guanidinoacetate N-methyltransferase (Homo sapiens) (UniProt Q14353)
Test: as above
Settings: MTase-Glo luminescence, SAH detection, recombinant enzyme; activity change, negative = inhibition: at 57.3 µM (top of the series)
Molecule `NC1CCc2cc(O)c(O)cc2C1` (stereo not drawn) has an activity change, negative = inhibition of 0.293%.
In the case of `CCCN(CCC)[C@@H]1CCc2ccc(O)cc2C1`, the activity change, negative = inhibition is reported as 1.97%.
Molecule `NCCc1c[nH]c2ccccc12` has an activity change, negative = inhibition of 2.74%.
For `CNCCc1c[nH]c2ccc(O)cc12`, the activity change, negative = inhibition was 1.54%.
`Cn1cnc(CCN)c1` showed an activity change, negative = inhibition of 1.75%.
`C[C@@H](N)Cc1cnc[nH]1` showed an activity change, negative = inhibition of -1.84%.
Work on `NC1CC1c1ccccc1` (stereo not drawn) yielded an activity change, negative = inhibition of 2.15%.
For `CNCCc1ccc(O)c(O)c1`, the activity change, negative = inhibition was 3.55%.

Molecular target: Nicotinamide N-methyltransferase (Homo sapiens) (UniProt P40261)
Sequence (P40261 whole entry, looked up): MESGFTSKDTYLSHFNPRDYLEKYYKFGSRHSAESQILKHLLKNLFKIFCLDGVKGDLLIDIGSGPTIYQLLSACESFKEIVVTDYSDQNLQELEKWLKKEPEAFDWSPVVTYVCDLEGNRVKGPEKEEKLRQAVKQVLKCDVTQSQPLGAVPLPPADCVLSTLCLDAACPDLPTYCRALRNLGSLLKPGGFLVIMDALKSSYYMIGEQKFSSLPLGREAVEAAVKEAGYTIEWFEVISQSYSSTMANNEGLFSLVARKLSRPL
Test: as above
Settings: MTase-Glo luminescence, SAH detection, recombinant enzyme; measured here: NNMT max response; stronger effect = lower value
Work on `NC1CCc2cc(O)c(O)cc2C1` (stereo not drawn) yielded an activity of -14.5%.
In the case of `CCCN(CCC)[C@@H]1CCc2ccc(O)cc2C1`, the activity is reported as -6.47%.
In the case of `NCCc1c[nH]c2ccccc12`, the activity is reported as -8.81%.
Work on `CNCCc1c[nH]c2ccc(O)cc12` yielded an activity of -11.4%.
With `Cn1cnc(CCN)c1` the activity was -8.03%.
Molecule `C[C@@H](N)Cc1cnc[nH]1` has an activity of -6.87%.
Work on `NC1CC1c1ccccc1` (stereo not drawn) yielded an activity of -6.32%.
In the case of `CNCCc1ccc(O)c(O)c1`, the activity is reported as -0.877%.

Molecular target: Phenylethanolamine N-methyltransferase (Homo sapiens) (UniProt P11086)
Sequence (P11086 whole entry, looked up): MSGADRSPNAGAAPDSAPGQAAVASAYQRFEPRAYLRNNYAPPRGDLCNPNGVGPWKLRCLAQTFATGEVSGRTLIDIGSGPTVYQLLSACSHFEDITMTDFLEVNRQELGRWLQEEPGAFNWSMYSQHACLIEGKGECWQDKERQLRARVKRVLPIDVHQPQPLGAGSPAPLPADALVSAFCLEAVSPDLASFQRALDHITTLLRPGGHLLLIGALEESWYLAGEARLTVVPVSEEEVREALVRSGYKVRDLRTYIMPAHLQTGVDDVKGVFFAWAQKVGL
Test: as above
Settings: MTase-Glo luminescence, SAH detection, recombinant enzyme; measured here: PNMT max response; stronger effect = lower value
In the case of `NC1CCc2cc(O)c(O)cc2C1` (stereo not drawn), the activity is reported as -22.8%.
Work on `CCCN(CCC)[C@@H]1CCc2ccc(O)cc2C1` yielded an activity of 6.74%.
Work on `NCCc1c[nH]c2ccccc12` yielded an activity of -14.8%.
Molecule `CNCCc1c[nH]c2ccc(O)cc12` has an activity of 0.784%.
In the case of `Cn1cnc(CCN)c1`, the activity is reported as 3.1%.
In the case of `C[C@@H](N)Cc1cnc[nH]1`, the activity is reported as -2.06%.
With `NC1CC1c1ccccc1` (stereo not drawn) the activity was -14.4%.
Molecule `CNCCc1ccc(O)c(O)c1` has an activity of 1.2%.
